Laboratory results taken from PubChem BioAssay AID720706 (Broad Institute, 2013).
Hit rate of the full screen: of about 350,000 compounds, about 5,500 (1.6%) were called active. This is one part of a sample in which actives are shown more often than they occur.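 Rule for the calls: active = significant combined selectivity score with lowered wild-type GFP, culture density cut under 30%, mutant RFP and density less affected; inactive = any of these conditions unmet.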

Assay: reduced GFP signal of wild-type E. coli, primary screen, bacterial rRNA inhibitor project, GFP/RFP fluorescence, OD600, single point (AID 720706)
Conditions: E. coli WT GFP vs humanized-ribosome RFP mutants, 24 h; GFP signal change (wild-type ribosome): stronger effect = lower value, DMSO median 0, no signal -100; OD600 change: measured here: OD600 growth, DMSO median 0, no signal -100; RFP signal change: measured here: RFP humanized mutant strains, DMSO median 0, no signal -100, concentration not given here

Structure (SMILES)	GFP signal change (wild-type ribosome)	OD600 change [%]	RFP signal change [%]
CN1C(=O)c2cc(NC(=O)C3CCC3)ccc2OC[C@@H]2O[C@@H](CC(=O)NCCc3ccncc3)CC[C@H]21	5.03% (inactive)	10.1	-1.17
C[C@H]1CCCCO[C@@H](CN(C)C(=O)Nc2cccc3ccccc23)[C@@H](C)CN([C@@H](C)CO)C(=O)c2cc(NS(=O)(=O)c3cn(C)cn3)ccc2O1	0.08% (inactive)	-14.1	8.18
O=C(/C=C/c1ccc(Cl)c([N+](=O)[O-])c1)c1ccc(O)cc1	-26.1% (active)	-2.69	9.14
CNC(=O)c1cccc2nc3ccccc3nc12	-23.6% (active)	-17.7	-6.61
CN(Cc1ccccc1F)C[C@H]1[C@@H](c2ccccc2)[C@@H](CO)N1S(C)(=O)=O	-3.23% (inactive)	-1.8	-1.06
Cc1ccccc1-c1cc(C(=O)NCC2CC2)n(CC2CC(c3cccnc3)=NO2)n1 (stereo not given)	-8.08% (inactive)	-3.34	-12
COCC(=O)Nc1ccc2c(c1)C(=O)N(C)C[C@H](OC)[C@@H](C)CN(CCc1ccccc1)[C@@H](C)CO2	-2.84% (inactive)	-4.45	-1.3
CCC(=O)N1CC2(CN(C(=O)Nc3ccccc3F)C2)c2c([nH]c3cc(OC)ccc23)[C@H]1CO	-3.51% (inactive)	-1.81	1.22
N#CCSc1nn(-c2ccc(F)cc2)c(=S)s1	-34% (active)	-20.7	-5.63
CO[C@H]1CN(C)C(=O)c2cc(NC(=O)C3CCCC3)ccc2OC[C@@H](C)N(C(=O)CC2CC2)C[C@@H]1C	-2.32% (inactive)	-1.4	-2.08
C[C@H](CO)N1C[C@H](C)[C@H](CN(C)C(=O)C2CCOCC2)Oc2ncc(C#Cc3ccccc3F)cc2C1=O	4.96% (inactive)	16.6	-0.455
C[C@@H]1CN([C@@H](C)CO)C(=O)c2cc(N(C)C)ccc2O[C@@H](C)CCCCO[C@@H]1CN(C)C(=O)CCC(F)(F)F	-1.52% (inactive)	-0.235	1.42
CN1c2ccc([N+](=O)[O-])cc2C(C)(C)C12C=Cc1cc(C(=O)O)ccc1O2 (stereo not given)	-34.2% (active)	-21.4	-10.7
CN(C(=O)CN1C(=O)/C(=C/c2ccc(Cl)cc2)SC1=S)C1CCS(=O)(=O)C1 (stereo not given)	15.8% (inactive)	11	0.337
CN(C)C(=O)c1cccc(-c2ccc([C@H]3[C@H](CO)N4C(=O)CN(C(=O)Cc5ccccc5)C[C@@H]34)cc2)c1	6.84% (inactive)	11.5	5.77
Cc1cccc(C)c1N1C(=O)CN(Cc2ccccc2)C1=S	-22.1% (active)	-16.8	-3.28
COC(=O)C[C@@H]1C[C@H]2c3cc(NC(=O)NC4CCCC4)ccc3O[C@H]2[C@H](CO)O1	-0.054% (inactive)	-2.88	1.29
Cc1cc(C)n2nc(C(=O)N3CCN(Cc4ccc5c(c4)OCO5)CC3)nc2n1	6.71% (inactive)	4.13	-0.674
Cc1ccc(C(=O)Nc2ccccc2-c2ccccc2)cc1S(=O)(=O)Nc1ccccc1	-14.3% (inactive)	-30.9	-8.24
C[C@@H]1CN([C@@H](C)CO)C(=O)c2cccc(NC(=O)c3cnccn3)c2O[C@H]1CN(C)S(=O)(=O)c1cccs1	4.71% (inactive)	6.99	-1.1

Structure (SMILES)	GFP signal change (wild-type ribosome)	OD600 change [%]	RFP signal change [%]
Cc1ccc(C(=O)C[n+]2cc(-c3ccccc3)n3c2CCCCC3)cc1	-44.5% (inactive)	-43.4	50.7
Cc1noc(C)c1NC(=O)N(C)C[C@@H]1Oc2ccc(NC(=O)Nc3ccc(F)cc3)cc2C(=O)N([C@H](C)CO)C[C@@H]1C	1.48% (inactive)	1.88	-0.103
O=C(NNC(=O)c1ccc2ccccc2c1)c1ccc(Cl)cc1	2.13% (inactive)	11.3	-2.59
Cc1coc2cc3oc(=O)c(CCC(=O)O)c(C)c3cc12	-8.99% (inactive)	-10.5	3.81
CN(C(=O)CN(CCO)CC(=O)N(C)C(C)(C)Cc1ccccc1)C(C)(C)Cc1ccccc1	-31.9% (inactive)	-35.7	-7.29
COc1ccc(C#Cc2ccc([C@H]3[C@@H](CO)N4CCCCN(S(=O)(=O)c5cn(C)cn5)C[C@H]34)cc2)cc1	-58.4% (inactive)	-77.4	-16.4
C[C@@H]1CN([C@H](C)CO)C(=O)Cc2cc(NS(=O)(=O)c3cn(C)cn3)ccc2O[C@@H]1CN(C)C(=O)Nc1ccccc1	6.08% (inactive)	7.32	-1.29
O=C(C[C@H]1C[C@H]2c3cc(NC(=O)C4CCOCC4)ccc3O[C@H]2[C@@H](CO)O1)NCCN1CCCCC1	5.5% (inactive)	7.29	1.6
CC(C)NC(=O)N(C)C[C@H]1Oc2ccc(N)cc2CC(=O)N(C)C[C@H]1C	1.15% (inactive)	1.28	-1.08
CC(C)NC(=O)Nc1ccc2c(c1)C(=O)N([C@@H](C)CO)C[C@H](C)[C@H](CN(C)C(=O)Nc1ccc(F)cc1)OCCCC[C@@H](C)O2	9.43% (inactive)	11.5	-1.2
Cc1cc(Nc2ccc(Br)cc2)nc2ccccc12	-50.8% (active)	-41	-13.6
FC(F)Oc1ccc(NC(=S)NCc2ccco2)cc1Cl	-29.1% (active)	-8.22	5.68
Cc1ccc(S(=O)(=O)N(C)C[C@@H]2Oc3ccc(NS(=O)(=O)c4cccs4)cc3C(=O)N([C@@H](C)CO)C[C@H]2C)cc1	-5.79% (inactive)	-10.9	1.46
O=C(c1ccc(F)cc1)N1CC(=O)N2[C@@H](CO)[C@H](c3ccc(C4=CCCC4)cc3)[C@@H]2C1	4.17% (inactive)	4.94	-0.136
COC(=O)CSc1nnc(NC(=O)CCc2ccccc2)s1	7.96% (inactive)	5.71	-0.746
CCN(CC)C(=O)C(=O)c1cn(CC(=O)NCc2ccc3c(c2)OCO3)c2ccccc12	10.3% (inactive)	-1.1	3.71
CC=Cc1ccc2n(c1=O)C[C@@H]1[C@@H](CO)[C@H](C(=O)NCCc3ccccc3)N(C(C)=O)[C@H]21 (mixture of isomers)	0.861% (inactive)	2.27	-0.668
O=c1[nH]n2c(-c3ccccc3)nc(O)c2c2ccccc12	-31.6% (active)	-7.74	0.585
CN(C)CCOc1ccc(Cl)cc1C(C)(C)C	-1.5% (inactive)	4.96	1.97
CCN(CC)CCN(C(=O)c1cc(Cl)sc1Cl)c1nc2cc3c(cc2s1)OCO3	4.27% (inactive)	-1.1	-0.673
